pAkt inh – blocks phosphorylation of Akt; activity change, % for hits at 50 µM; Neuro2A IGF-stimulated pAkt S473 HTRF, 20 min; active compounds read low; 0.32% of 360,000 active; in the data active means activity change below about -80%; inconclusive means mostly about -51% to -80%; further: on the % scale 0 is the no-effect control and ±100 the full control effect
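Single-point screen (50 µM final compound) in Neuro2A cells stimulated 20 min with 6 nM IGF at 37 deg C. After lysis, Ser473-phosphorylated Akt read by HTRF (ex 330 nm, em 615/665 nm) as the 665/615 ratio.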
TDP-43 yeast inh – TDP-43 toxicity inhibition in yeast | TDP-43 expressing yeast growth rescue, BacTiter-Glo, 24 h | Potency, µM (top dose mostly 46.1 µM), inactives show at the highest dose growth rescue (activation), hits mostly activators | 1.8% of 410,000 active | AID 652104; further: potency means the concentration at half of the fitted maximal effect; % of control where 0% means no effect; nearly all actives have a fitted effect of over 50% in size
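Growth rescue of TDP-43-toxic yeast measured as ATP luminescence (BacTiter-Glo). Cells grown to mid-log in raffinose, induced in galactose at OD600=0.02, exposed to compound 24 hr at 30 deg C.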
Anesthetic bind – candidate novel general anesthetic via apoferritin binding; apoferritin/1-aminoanthracene competitive binding, fluorescence; P02791; AID 485281; 0.074% of 350,000 active; Potency, µM (top dose mostly 77.5 µM), for the others: at the top dose activity change, negative = displacement, actives largely listed as inhibitors; further: potency means the concentration at half of the fitted maximal effect; on the % scale 0 is the no-effect control and ±100 the full control effect; nearly all actives have a fitted effect of over 20% in size
Target sequence (P02791 2-175 limits assumed): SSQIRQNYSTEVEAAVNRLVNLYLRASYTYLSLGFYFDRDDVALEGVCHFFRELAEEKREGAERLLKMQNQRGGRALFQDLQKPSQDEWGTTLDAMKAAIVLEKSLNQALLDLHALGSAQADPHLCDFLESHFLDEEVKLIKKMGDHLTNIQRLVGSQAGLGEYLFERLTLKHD
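Steps: apoferritin (10 uM) was premixed with half-saturated 1-AMA in PBS, compounds were pin-transferred, plates stood 10 min at room temperature, fluorescence was read at 380/535 nm, and curves were fitted with a Hill equation.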
Mito fusion yeast – mitochondrial division inhibition or fusion activation | 0.23% of 320,000 active | S. cerevisiae fusion-defective mutant growth rescue, CellTiterGlo 48 h | Potency, µM (doses to about 46.1 µM), for inactives: at the top dose growth rescue (activation), usual class: activators | AID 485298; further: potency means the concentration at half of the fitted maximal effect; % of control where 0% means no effect; nearly all actives have a fitted effect of over 45% in size
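Compounds are tested for their ability to restore growth of mitochondrial fusion-defective yeast strains at non-permissive 37C in YPEG medium over 48 hours. Viability is quantified by luciferase luminescence.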
CCT modulator – cytosolic chaperonin activity modulation. purified chaperonin ATPase assay, HTRF ADP detection, 30 min. activity change, % (no concentration beside the values), hits read low. 0.3% of 360,000 active. AID 651819; in the data active means activity change below about -30%; further: on the % scale 0 is the no-effect control and ±100 the full control effect
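Enzyme 40 or 20 nM (batch-dependent) in Tris pH 7.4/KCl/MgCl2/DTT; cpd 76 uM single point; ATP 10 uM; 30 min 37 °C; Transcreener ADP HTRF detection, 30 min RT; ratio 665/615.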
aSyn yeast inh – rescues yeast growth from alpha-synuclein toxicity; Yeast expressing alpha-synuclein, growth rescue, BacTiter-Glo, 24 h; Potency, µM (doses to about 46.1 µM), for the others: at the highest dose growth rescue (activation), most hits filed as activators; 0.14% of 370,000 active; further: potency means the concentration at half of the fitted maximal effect; % of control where 0% means no effect; nearly all actives have a fitted effect of over 65% in size
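Rescue of yeast growth: cells expressing toxic alpha-synuclein, induced in galactose at OD600 0.02, incubated with compound 24 h at 30 C. ATP luminescence quantified growth; inhibitors of toxicity appear as activators.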
* marks the source's active call; other numbers are inactive results; i = inactive; ? = inconclusive; nt = no result given; [ ] = remark or other dose. Only some compounds are listed: those with a hit (about 2.5% of all), similar ones and a draw of the others. Unless noted, the call rests on the fitted dose curve; in most records, active means well fitted curve in the direction sought with a large enough effect; inconclusive means small, poorly fitted or top-dose-only effect, or another doubt; inactive means no such curve, though single readings can be large; an effect the other way counts as inactive or inconclusive.

SMILES	pAkt inh	TDP-43 yeast inh	Anesthetic bind	Mito fusion yeast	CCT modulator	aSyn yeast inh
COc1cc(Nc2nc(-c3ccccc3)c3cc(C)ccc3n2)cc(OC)c1OC	i	20µM*	?	13%	0	-24%
CC1CCN(C2CCN(S(=O)(=O)c3ccc(F)cc3)CC2)CC1	i	3%	-8%	9%	-2	-1%
CSc1nccc(N2CCN(c3ccc(F)cc3)CC2)n1	i	-8%[0.397 µM]	-15%	12%	1	6%
CC1(C(=O)Nc2cnc3ccccc3c2)CCN1C(=O)CC(c1ccccc1)c1ccccc1 (stereo not drawn)	i	18µM*	nt	nt	-1	1%
COc1ccc(Cl)cc1NC(=O)CN(C)C(=O)/C=C/c1ccco1	i	28µM*	nt	nt	-5	5%
Cc1cccc(NS(=O)(=O)c2cc(C(=O)N3CCc4ccccc4C3)ccc2Cl)c1C	nt	-14%	-20%	20%	1	10µM*
O=C(Nc1cc(S(=O)(=O)N2CCOCC2)ccc1N1CCCCC1)c1ccccc1Br	i	-68%	nt	nt	-33*	-5%
COc1cc(CNCCNC(=O)c2nonc2N)ccc1OCc1ccc(Cl)cc1	i	-19%	13µM*	-2%	-5	-3%
Cc1ccc(N2C(=O)[C@@H]3CSC(c4ccc(F)cc4)N3C2=O)cc1 (stereo partly drawn)	nt	?	48%	nt	nt	nt
COc1ccc(-c2ccc(=O)n(Cc3cccc(Cl)c3)n2)cc1	i	?	?	?	-1	?
O=S(=O)(c1ccccc1Br)N1CCN(c2nc(-c3cccs3)nc3ccccc23)CC1	nt	nt	nt	nt	nt	-2%
Cc1cc(-c2ccc(S(=O)(=O)Nc3ccc(Br)c(C)c3)s2)on1	nt	15%	-2%	nt	nt	nt
Cc1ccc(/C(N)=N/OC(=O)c2ccc(C)cc2Cl)cc1	i	4µM*	3%	-13%	-2	-37%
CC(=O)C1=C(c2ccc(Cl)c(Cl)c2)N(C(C)=O)n2cnnc2S1	nt	10µM*	-3%	nt	nt	nt
O=C(C[n+]1ccncc1)c1cccc2ccccc12	nt	nt	nt	nt	nt	2%
CCOc1cc2sc(N3CCC(C(=O)Nc4ccccc4Cl)CC3)nc2cc1Br	nt	15%	-9%	nt	nt	nt
O=C(c1ccc2c(=O)n(CC3CCCO3)c(=S)[nH]c2c1)N1CCN(C(=O)c2ccco2)CC1 (stereo not drawn)	nt	nt	nt	nt	nt	23%
Cc1ccc(-c2cc(-c3ccccc3)c(C#N)c(N)n2)o1	i	22µM*	86%	1%	-2	-65%
CCC(=O)N1N=C(c2ccc(C)o2)CC1c1ccc(Br)cc1 (stereo not drawn)	i	18µM*	1%	?	-1	20%
CC1CC1C(=O)Nc1nc(-c2ccccc2)cs1 (stereo not drawn)	i	18µM*	-16%	8%	1	-6%
CSc1ccc(CCNC(=O)c2nn(C)c3c2CS(=O)(=O)c2ccccc2-3)cc1	nt	25µM*	6%	0%	0	8%
COc1ccc2c3c(c(=O)oc2c1)C1O[C@](c2ccsc2)(Cc2cc(C#N)ccc21)O3	nt	nt	-11%[15.3 µM]	1%[9.22 µM]	nt	nt
CCn1ccc2cc(S(=O)(=O)N3CCCN(C(=O)Nc4ccccc4F)CC3)ccc21	nt	?	-11%	nt	nt	1%
CCn1cc(C(=O)Nc2ccc(C(C)C)cc2)c2cc(OC)c(OC)cc2c1=O	nt	14%	?	nt	nt	nt
Cn1c(=O)[nH]c(=O)c2c1nc(OC(=O)c1ccccc1)n2CC(O)COc1ccccc1 (stereo not drawn)	-126%*	-2%	0%	-3%	0	-4%
CC1CCCCC1Nc1nc2ccc(Cl)cc2n2cnnc12 (stereo not drawn)	i	13µM*	?	-43%	-1	10%
CCCc1[nH]nc2c1C(Cc1ccccc1)C(C#N)=C(N)O2 (stereo not drawn)	-106%*	-3%	-9%	1%	-2	-2%
Cn1c(=O)oc2cc(S(=O)(=O)CCC(=O)NCCc3ccccc3)ccc21	i	0%	-11%	0%	-65*	0%
Cc1ccc(CSCC(=O)Nc2ccc3c(c2)OCO3)cc1	i	26%	-21%	5%	-2	5%

Screens deposited in PubChem BioAssay by National Center for Advancing Translational Sciences (NCATS).
